Assay [1] deals with Cellular tumor antigen p53 (Homo sapiens) (UniProt P04637). Nature of the assay: Primary qHTS for small molecule compounds that upregulate eGFP-tagged delta133p53alpha (in N-terminal) cells. (AID 2060322).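 Also: series mostly up to about 56 µM; 0% = DMSO vehicle and 100% = reference activator; nearly all actives have a fitted effect of over 75% in size.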 The following applies: NCI-H358 eGFP-delta133p53alpha fluorescence, 24 h; activation: active compounds read high. A digest of the protocol: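 NCI-H358 cells pre-induced 24 h with 10 ng/ml doxycycline to express N-terminal eGFP-delta133p53alpha, then dosed 24 h at 37C without doxycycline; fixed, Hoechst-stained, GFP intensity by laser scanning cytometry, normalized to DMSO (0%) and 57.5 uM 5-azacytidine (100%).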
Background: qHTS replaces the single test concentration by a dilution series.

For assay [2], the target named is Aldehyde dehydrogenase, mitochondrial (Homo sapiens) (UniProt P05091). Nature of the assay: qHTS for Inhibitors of the Aldehyde Dehydrogenase Family (ALDH2) Validation screens (AID 2061302; active = well fitted inhibition curve with a large enough effect; title and protocol of this record describe different tests;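 also: plate controls were DMSO vehicle for no effect and maximal DPI positive control response for full effect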).
For assay [3], the target named is Retinaldehyde dehydrogenase 3 (Homo sapiens) (UniProt P47895). Nature of the assay: qHTS for Inhibitors of the Aldehyde Dehydrogenase Family (ALDH1A3) Validation screen (AID 2061312). Also: % is scaled to controls: 0 for no effect and ±100 for the full control effect; nearly all actives have a fitted effect of over 45% in size.
Assay [4] is described as follows: BET inhibitor-based combinations targeting novel dependencies in MECOM-rearranged (r) AML: SET-2 cell line (AID 2202231).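 Also: plate controls were DMSO treated cells for no effect and wells without cells for full effect; nearly all actives have a fitted effect of over 35% in size.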 The following applies: SET-2 AML cells viability, CellTiter-Glo luminescence, 48 h; viability: active compounds read low, series mostly up to about 46 µM. A digest of the protocol:
(§1)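 Here, 11-point titrations of each agent were applied to 500 seeded cells and incubated 48 hr; CellTiter-Glo signal, scaled against DMSO and empty wells, was integrated as AUC, then Z-scored within the individual line.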
A general note: ATP-based viability assays read luminescence as a measure of living cells.

Assay [5] in a line: BET inhibitor-based combinations targeting novel dependencies in MECOM-rearranged (r) AML: HNT-34 cell line (AID 2202234). Also: nearly all actives have a fitted effect of over 35% in size. Also: potency is read from the fitted curve at half-maximal effect. A digest of the protocol:
(§2)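 Normalized to DMSO and empty-well controls, the luminescence data from CellTiter-Glo after 48 hr drug exposure were fitted across 11 concentrations. Reported metrics are area under the dose-response curve and its Z-transformed form.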

Assay [6] is described as follows: BET inhibitor-based combinations targeting novel dependencies in MECOM-rearranged (r) AML: AML-194 cell line (AID 2202237; also: nearly all actives have a fitted effect of over 40% in size; also: potency is read from the fitted curve at half-maximal effect). Put shortly: as §1
For assay [7], the target named is Aldehyde dehydrogenase, mitochondrial (Homo sapiens) (UniProt P05091). Nature of the assay: qHTS for Inhibitors of the Aldehyde Dehydrogenase Family (ALDH2) Confirmatory screens (AID 2061303; active = well fitted inhibition curve with a large enough effect; title and protocol of this record describe different tests; also: % is scaled to controls: 0 for no effect and ±100 for the full control effect; nearly all actives have a fitted effect of over 45% in size).
Assay [8] can be described thus: qHTS for Inhibitors of the Aldehyde Dehydrogenase Family (ALDH1A2, ALDH1A3, ALDH2, ALDH3A1) (AID 2061307). Also: % is scaled to controls: 0 for no effect and ±100 for the full control effect; nearly all actives have a fitted effect of over 50% in size.
The target of assay [9] is Aldehyde dehydrogenase, mitochondrial (Homo sapiens) (UniProt P05091). Nature of the assay: qHTS for Inhibitors of the Aldehyde Dehydrogenase Family (ALDH2) Primary screen (AID 2061308).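 Also: plate controls were vehicle for no effect and reference inhibitor for full effect; nearly all actives have a fitted effect of over 55% in size.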
Assay [10] deals with Retinaldehyde dehydrogenase 3 (Homo sapiens) (UniProt P47895). Nature of the assay: qHTS for Inhibitors of the Aldehyde Dehydrogenase Family (ALDH1A3) Confirmatory screens (AID 2061311). Also: % is scaled to controls: 0 for no effect and ±100 for the full control effect; nearly all actives have a fitted effect of over 60% in size.
Assay [11] deals with Retinal dehydrogenase 2 (Homo sapiens) (UniProt O94788). Nature of the assay: qHTS for Inhibitors of the Aldehyde Dehydrogenase Family (ALDH1A2) Confirmation screens (AID 2061314). Also: nearly all actives have a fitted effect of over 65% in size.
In assay [12] the target is Retinaldehyde dehydrogenase 3 (Homo sapiens) (UniProt P47895). Nature of the assay: qHTS for Inhibitors of the Aldehyde Dehydrogenase Family (ALDH1A3) Primary screen (AID 2061315).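 Also: plate controls were DMSO vehicle for no effect and reference inhibitor for full effect.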
Assay [13] can be described thus: BET inhibitor-based combinations targeting novel dependencies in MECOM-rearranged (r) AML: MV-4-11 cell line (AID 2202233). Also: nearly all actives have a fitted effect of over 45% in size. Also: potency is read from the fitted curve at half-maximal effect. A digest of the protocol: as §2
Assay [14] in a line: BET inhibitor-based combinations targeting novel dependencies in MECOM-rearranged (r) AML: UCSD-AML1 cell line (AID 2202235). Also: nearly all actives have a fitted effect of over 40% in size. Also: potency is read from the fitted curve at half-maximal effect. A digest of the protocol: as §2
Assay [15] is described as follows: BET inhibitor-based combinations targeting novel dependencies in MECOM-rearranged (r) AML: AML-191 cell line (AID 2202236; also: nearly all actives have a fitted effect of over 35% in size; also: potency is read from the fitted curve at half-maximal effect). Put shortly: as §1
In assay [16] the target is Aldehyde dehydrogenase 1A1 (Homo sapiens) (UniProt P00352). Nature of the assay: qHTS for Inhibitors of the Aldehyde Dehydrogenase Family (ALDH1A1) Confirmatory screens (AID 2061316). Also: nearly all actives have a fitted effect of over 65% in size. Also: potency is read from the fitted curve at half-maximal effect.
Assay [17] in a line: BET inhibitor-based combinations targeting novel dependencies in MECOM-rearranged (r) AML: OCI-AML3 cell line (AID 2202232).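 Also: series mostly up to about 46 µM; plate controls were DMSO vehicle wells for no effect and wells without cells for full effect; nearly all actives have a fitted effect of over 35% in size.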 The following applies: Potency: OCI-AML3 viability. Put shortly:
as §1

Structures are written as SMILES. “And” between values parts separate entries of the source, which are not always exact repeats. Identical values can stand only once. Inconclusive results are not listed. Values without a mark were called inactive. The source made the active and inactive calls. Unless noted, calls follow the shape of the dose curve; as a rule, active = well fitted curve in the direction sought with a large enough effect; inconclusive = small, poorly fitted or top-dose-only effect, or another doubt; inactive = no such curve, though single readings can be large; an effect the other way counts as inactive or inconclusive.

Cellular tumor antigen p53 (Homo sapiens), sequence (P04637 whole entry, looked up): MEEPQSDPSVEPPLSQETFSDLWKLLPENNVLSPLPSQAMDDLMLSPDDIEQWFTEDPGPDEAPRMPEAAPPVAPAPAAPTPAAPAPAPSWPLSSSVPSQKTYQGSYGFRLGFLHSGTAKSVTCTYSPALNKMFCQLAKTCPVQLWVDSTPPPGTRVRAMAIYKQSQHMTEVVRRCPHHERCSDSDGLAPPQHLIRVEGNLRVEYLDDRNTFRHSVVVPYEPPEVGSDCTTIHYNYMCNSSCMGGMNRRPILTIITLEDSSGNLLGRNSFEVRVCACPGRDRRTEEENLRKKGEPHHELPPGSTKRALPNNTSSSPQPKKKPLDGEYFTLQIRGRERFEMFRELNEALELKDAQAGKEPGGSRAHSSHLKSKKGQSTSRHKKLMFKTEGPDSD

For `CP(=O)(O)C1=CCNCC1`, in [1], the activation was -37.6%. The Potency result in assay [2] and in assay [3] was “inactive” in each case.
The term viability denotes a read-out of living cells in per cent, often relative to untreated cells. With `CCCN1CCO[C@@H]2c3cc(O)ccc3OC[C@H]21`, the activation in assay [1] is -9.95%. Moreover, the Potency result in assay [2], in assay [5] and in assay [6] was “inactive” throughout. The viability in [4] was 92%.
Consider `COc1ccc2c(c1)C13CCCCC1C(C2)N(C)CC3` (stereo not drawn), for which, in [1], the activation is -0.635%. The Potency entry in [2] and in assay [3] was “inactive” throughout.
For `CCCN(CCC)[C@@H]1CCc2ccc3[nH]c(C#N)cc3c2C1`, the activation in assay [1] is 19.1%. Besides, the Potency result in [7], in assay [8], in assay [9], in [10], in [11] and in [12] was “inactive” in each case.
As for `NC1CC1c1ccccc1` (stereo not drawn), the activation in [1] was -3.62% and 6.08%. Moreover, the Potency result in assay [2] and in [3] was “inactive” each time.
On to `Cn1c(CCCC(=O)O)nc2cc(N(CCCl)CCCl)ccc21`, for which the activation in assay [1] is 27.7% and 5.11% and -16.6%. Also, in [2], the Potency result is “inactive”. Also, in assay [4], the viability is 78.5%. Further, the Potency in [13] is 10.5 µM (active); in assay [5], 14.8 µM (active); in assay [14], 18.6 µM (active); in assay [15], 16.6 µM (active); in assay [6], 20.9 µM (active).
With `CC(N)c1cccc(Cl)c1Cl` (stereo not drawn), the activation in assay [1] was -35.4%. For the same compound, the Potency entry in assay [2] and in assay [3] was “inactive” each time.
Turning to `NCCCP(=O)(O)O`, the activation in assay [1] was -25.8%. Besides, the Potency result in assay [2] and in assay [3] was “inactive” each time.
Turning to `C[C@@H]1O[C@@H](O[C@H]2C[C@@H](O)[C@]3(CO)[C@@H]4C(CC[C@]3(O)C2)[C@@]2(O)CC[C@H]([C@@H]3COC(=O)C3)[C@@]2(C)C[C@H]4O)[C@H](O)[C@H](O)[C@H]1O` (stereo partly drawn), in assay [1], the activation is -50%. The Potency result in assay [2] and in [3] was “inactive” in each case.
As for `O=C(O)CC[N+](=O)[O-]`, the activation in assay [1] is -18.9%. Moreover, the Potency result in assay [2] and in assay [3] was “inactive” throughout.
For the compound `CC(C)NC(C)Cc1ccc(I)cc1` (stereo not drawn), in [1], the activation is -3.39%. The Potency result in [2] and in [3] was “inactive” throughout.
Consider `COc1ccc(OC)c(C(O)C(C)N)c1` (stereo not drawn), for which, in assay [1], the activation is 15.6%. The Potency entry in assay [2] and in [3] was “inactive” in each case.
As for `O=C1CCCN1CC#CCN1CCCC1`, in assay [1], the activation is -14.5%. In addition, the Potency entry in assay [2] and in assay [3] was “inactive” throughout.
Turning to `CC(=O)[C@H]1CC[C@H]2[C@@H]3CC[C@H]4C[C@](C)(O)CC[C@]4(C)[C@H]3CC[C@]12C`, the activation in [1] is -8.47% and -37.3%. The Potency entry in [2] and in [3] was “inactive” each time.
For `C[C@]12Cc3cn4c(nc3C=C1CCC1C2CC[C@@]2(C)[C@H]1CC[C@@]2(O)C#N)nc1ccccc14` (stereo partly drawn), the activation in [1] was -9.64%. Moreover, the Potency entry in assay [2] is “inactive”. In addition, the Potency in assay [16] is 12.7 µM (active).
In the case of `CC(C)c1cccc(C(C)C)c1O`, in [1], the activation was 0.683% and -5.08% and -18.8%. Besides, the Potency result in assay [2], in assay [3], in assay [17], in assay [13], in [14] and in assay [6] was “inactive” throughout.
In the case of `NC(=O)CN1CC(O)CC1=O` (stereo not drawn), the activation in [1] is -34.2%. In addition, the Potency entry in assay [2] and in assay [3] was “inactive” throughout.
In the case of `COc1ccc2c(c1OC)C(=O)O[C@H]2[C@@H]1c2cc3c(cc2CCN1C)OCO3`, the activation in assay [1] was 9.21% and -17.4%. Further, the Potency result in [2] and in [3] was “inactive” each time.
Take `NC(=NCCC[C@H](N)C(=O)O)N[N+](=O)[O-]`: the activation in assay [1] was -32.4%. Further, the Potency entry in assay [2] and in [3] was “inactive” each time.
As for `CCCN1CCC[C@@H]2Cc3[nH]ncc3C[C@H]21`, the activation in assay [1] was -5.86% and -11.2% and 2.09%. For the same compound, the Potency result in [2] and in assay [3] was “inactive” in each case.
On to `COC(=O)[C@@H](N)CCCN=C(N)N[N+](=O)[O-]`, for which, in assay [1], the activation was -9.21% and -14.8%. Further, the Potency entry in [2], in assay [3], in [17], in assay [13], in assay [5] and in assay [15] was “inactive” in each case. In addition, the Potency result in assay [6] is “inactive”. Besides, the viability in [4] was 109%.
`O=C1NCN(c2ccccc2)C12CCN(CC1COc3ccccc3O1)CC2` (stereo not drawn): in [1], the activation was -13.1%. The Potency entry in [2] and in assay [3] was “inactive” in each case.
For the compound `Clc1cc(I)cc(Cl)c1NC1=NCCN1`, the activation in assay [1] was -24.7%. Moreover, the Potency entry in [2] and in assay [3] was “inactive” in each case.
As for `O=C(O)[C@@H]1CCN1`, the activation in [1] is -48.2%. The Potency result in assay [2] and in [3] was “inactive” each time.
For `COc1ccc2c(c1)c(CCN(C)C)cn2S(=O)(=O)c1ccccc1`, the activation in assay [1] was 7.16%. Further, the Potency result in assay [7], in assay [8], in assay [9], in assay [10], in assay [3] and in assay [11] was “inactive” each time. Besides, the Potency result in [12] was “inactive”.
Take `C[C@H]1C2Cc3ccc(O)cc3[C@@]1(C)CCN2CC1CC1`: the activation in [1] is -23.4%. Besides, the Potency result in assay [2] and in assay [3] was “inactive” throughout.
Consider `O=S(=O)(c1ccccc1F)N1CCOc2c(N3CCNCC3)cccc21`, for which the activation in assay [1] is 9.07%. Further, the Potency result in assay [7], in assay [8], in [9], in [10], in [11] and in [12] was “inactive” throughout. Moreover, the Potency entry in assay [16] is “inactive”.
Regarding `O=S1(=O)N(CCN2CC=C(c3c[nH]c4cc(F)ccc34)CC2)c2cccc3c2N1CCC3`, the activation in assay [1] was 24.1%. Further, the Potency result in assay [2] and in [3] was “inactive” each time.
As to `O=C(O)c1nn(Cc2ccc(Cl)cc2Cl)c2ccccc12`, in assay [1], the activation was 21.3% and 19.8% and -21.2%. The Potency result in assay [2], in [3], in [13], in [5], in [15] and in assay [6] was “inactive” in each case. For the same compound, in assay [4], the viability is 107%.

Source of the values: PubChem BioAssay (NCATS).
